The text below walks through data of paper PMC11006913.

Changes are numbered by the printed parent chain.

Test in all cases: PBM; 200 nM protein, PBS
What all share (settings): dsDNA, one strand shown

Assay [1] addresses CRX (Homo sapiens, UniProt O43186 26-111).
Assay [2] deals with HOXA4 (Homo sapiens, UniProt Q00056 201-287, W262R).
Assay [3] deals with PRRX1 (Homo sapiens, UniProt P54821 80-166, F113S).
Assay [4] has as its target HOXA4 (Homo sapiens, UniProt Q00056 201-287, R217L).
Assay [5] has as its target CRX (Homo sapiens, UniProt O43186 26-111, E42D).
Assay [6] addresses HOXA4 (Homo sapiens, UniProt Q00056 201-287).
Assay [7] concerns the target HOXA4 (Homo sapiens, UniProt Q00056 201-287, W262F).
In assay [8] the target is PRRX1 (Homo sapiens, UniProt P54821 80-166).
PRRX1 (Homo sapiens, UniProt P54821 80-166), sequence (P54821 80-166): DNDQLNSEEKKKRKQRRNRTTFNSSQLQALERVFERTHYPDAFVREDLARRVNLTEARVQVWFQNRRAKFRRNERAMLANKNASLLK
Assay [9] deals with T1, VENTX (Homo sapiens, UniProt O95231 78-163, R121Q).
T1 sequence: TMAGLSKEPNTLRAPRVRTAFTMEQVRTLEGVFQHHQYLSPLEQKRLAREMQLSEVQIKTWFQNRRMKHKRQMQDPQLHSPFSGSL

Assay [10] has as its target T2, VENTX (Homo sapiens, UniProt O95231 78-163).
T2 sequence: T1 sequence with Q44R

For assay [11], the target named is T3, VENTX (Homo sapiens, UniProt O95231 78-163, Y115F).
T3 sequence: T1 sequence with Y38F, Q44R

The target of assay [12] is CRX (Homo sapiens, UniProt O43186 26-111, R41L).
CRX (Homo sapiens, UniProt O43186 26-111, R41L), sequence (O43186 26-111 R41L): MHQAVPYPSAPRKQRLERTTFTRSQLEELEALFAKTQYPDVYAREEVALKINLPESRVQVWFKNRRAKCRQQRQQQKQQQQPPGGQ
Assay [13] has as its target T4, SIX6 (Homo sapiens, UniProt O95475 114-200, L167I).
T4 sequence: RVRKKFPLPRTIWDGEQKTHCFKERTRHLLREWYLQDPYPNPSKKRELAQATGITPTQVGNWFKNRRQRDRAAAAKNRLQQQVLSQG

Assay [14] deals with T5, SIX6 (Homo sapiens, UniProt O95475 114-200, L143V).
T5 sequence: T4 sequence with L30V, I54L

The target of assay [15] is ALX4 (Homo sapiens, UniProt Q9H161 200-286).
ALX4 (Homo sapiens, UniProt Q9H161 200-286), sequence (Q9H161 200-286): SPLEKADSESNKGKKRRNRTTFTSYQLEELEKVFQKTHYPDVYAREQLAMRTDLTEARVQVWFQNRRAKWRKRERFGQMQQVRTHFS
Assay [16] has as its target T6, SIX6 (Homo sapiens, UniProt O95475 114-200, H141N).
T6 sequence: T4 sequence with H28N, I54L

Assay [17] concerns the target T7, SIX6 (Homo sapiens, UniProt O95475 114-200, T165P).
T7 sequence: T4 sequence with T52P, I54L

In assay [18] the target is T8, SIX6 (Homo sapiens, UniProt O95475 114-200, L167M).
T8 sequence: T4 sequence with I54M

In assay [19] the target is T9, SIX6 (Homo sapiens, UniProt O95475 114-200, L143M).
T9 sequence: T4 sequence with L30M, I54L

The target of assay [20] is T10, SIX6 (Homo sapiens, UniProt O95475 114-200, L143I).
T10 sequence: T4 sequence with L30I, I54L

The target of assay [21] is ALX4 (Homo sapiens, UniProt Q9H161 200-286, Q225E).
ALX4 (Homo sapiens, UniProt Q9H161 200-286, Q225E), sequence (Q9H161 200-286 Q225E): as the sequence (Q9H161 200-286) above, with Q26E counted along it
Assay [22] concerns the target T11, SIX6 (Homo sapiens, UniProt O95475 114-200, T165G).
T11 sequence: T4 sequence with T52G, I54L

The target in assay [23] is T12, SIX6 (Homo sapiens, UniProt O95475 114-200, T139Q).
T12 sequence: T4 sequence with T26Q, I54L

Assay [24] deals with T13, SIX6 (Homo sapiens, UniProt O95475 114-200, T165A).
T13 sequence: T4 sequence with T52A, I54L

Assay [25] deals with T14, SIX6 (Homo sapiens, UniProt O95475 114-200, L167V).
T14 sequence: T4 sequence with I54V

For assay [26], the target named is T15, SIX6 (Homo sapiens, UniProt O95475 114-200).
T15 sequence: T4 sequence with I54L

Assay [27] addresses T16, SIX6 (Homo sapiens, UniProt O95475 114-200, T165I).
T16 sequence: T4 sequence with T52I, I54L

Another assay addresses PITX2 (Homo sapiens, UniProt Q99697 72-157).

CRX (Homo sapiens, UniProt O43186 26-111), sequence (O43186 26-111): as the sequence (O43186 26-111 R41L) above, with L16R counted along it
CRX (Homo sapiens, UniProt O43186 26-111, E42D), sequence (O43186 26-111 E42D): as the sequence (O43186 26-111 R41L) above, with L16R, E17D counted along it
PRRX1 (Homo sapiens, UniProt P54821 80-166, F113S), sequence (P54821 80-166 F113S): as the sequence (P54821 80-166) above, with F34S counted along it
HOXA4 (Homo sapiens, UniProt Q00056 201-287, R217L), sequence (Q00056 201-287 R217L): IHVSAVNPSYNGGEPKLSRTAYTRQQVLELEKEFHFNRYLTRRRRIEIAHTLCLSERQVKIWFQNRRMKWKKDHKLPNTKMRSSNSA
HOXA4 (Homo sapiens, UniProt Q00056 201-287, W262R), sequence (Q00056 201-287 W262R): as the sequence (Q00056 201-287 R217L) above, with L17R, W62R counted along it
HOXA4 (Homo sapiens, UniProt Q00056 201-287), sequence (Q00056 201-287): as the sequence (Q00056 201-287 R217L) above, with L17R counted along it
HOXA4 (Homo sapiens, UniProt Q00056 201-287, W262F), sequence (Q00056 201-287 W262F): as the sequence (Q00056 201-287 R217L) above, with L17R, W62F counted along it

Turning to GGGGCTCA, the binding signal was 9.96 upbm affinity estimate (log intensity, higher = more binding, comparable within an allelic series) with CRX [1]; 9.76 upbm affinity estimate (log intensity, higher = more binding, comparable within an allelic series) in the assay with HOXA4 [2]; 9.31 upbm affinity estimate (log intensity, higher = more binding, comparable within an allelic series) with PRRX1 [3]; 9.78 upbm affinity estimate (log intensity, higher = more binding, comparable within an allelic series) with HOXA4 [4]; 9.8 upbm affinity estimate (log intensity, higher = more binding, comparable within an allelic series) with CRX [5]; 9.76 upbm affinity estimate (log intensity, higher = more binding, comparable within an allelic series) with HOXA4 [6]. In addition, the binding signal with HOXA4 [7] is 9.78 upbm affinity estimate (log intensity, higher = more binding, comparable within an allelic series); in the assay with PRRX1 [8], 9.52 upbm affinity estimate (log intensity, higher = more binding, comparable within an allelic series).

Take CTGGGGCA: the binding signal is 8.18 upbm affinity estimate (log intensity, higher = more binding, comparable within an allelic series) in the assay with CRX [1]; 8.13 upbm affinity estimate (log intensity, higher = more binding, comparable within an allelic series) with VENTX [9]; 8.21 upbm affinity estimate (log intensity, higher = more binding, comparable within an allelic series) with VENTX [10]; 8.17 upbm affinity estimate (log intensity, higher = more binding, comparable within an allelic series) with VENTX [11]; 8.24 upbm affinity estimate (log intensity, higher = more binding, comparable within an allelic series) with CRX [5]; 8.28 upbm affinity estimate (log intensity, higher = more binding, comparable within an allelic series) with CRX [12].

For CGCACCGC, the binding signal is 8.16 upbm affinity estimate (log intensity, higher = more binding, comparable within an allelic series) with CRX [1]; 8.91 upbm affinity estimate (log intensity, higher = more binding, comparable within an allelic series) with SIX6 [13]; 8.89 upbm affinity estimate (log intensity, higher = more binding, comparable within an allelic series) with SIX6 [14]; 8.06 upbm affinity estimate (log intensity, higher = more binding, comparable within an allelic series) with ALX4 [15]; 8.95 upbm affinity estimate (log intensity, higher = more binding, comparable within an allelic series) in the assay with SIX6 [16]; 8.88 upbm affinity estimate (log intensity, higher = more binding, comparable within an allelic series) with SIX6 [17]. Moreover, the binding signal was 8.89 upbm affinity estimate (log intensity, higher = more binding, comparable within an allelic series) in the assay with SIX6 [18]; 8.96 upbm affinity estimate (log intensity, higher = more binding, comparable within an allelic series) with SIX6 [19]; 9 upbm affinity estimate (log intensity, higher = more binding, comparable within an allelic series) in the assay with SIX6 [20]; 8.31 upbm affinity estimate (log intensity, higher = more binding, comparable within an allelic series) with ALX4 [21]; 9.05 upbm affinity estimate (log intensity, higher = more binding, comparable within an allelic series) with SIX6 [22]; 9.17 upbm affinity estimate (log intensity, higher = more binding, comparable within an allelic series) with SIX6 [23]. Also, the binding signal with CRX [5] is 8.2 upbm affinity estimate (log intensity, higher = more binding, comparable within an allelic series); with SIX6 [24], 8.98 upbm affinity estimate (log intensity, higher = more binding, comparable within an allelic series); with SIX6 [25], 8.96 upbm affinity estimate (log intensity, higher = more binding, comparable within an allelic series); in the assay with SIX6 [26] it was 8.97 upbm affinity estimate (log intensity, higher = more binding, comparable within an allelic series); in the assay with SIX6 [27], 8.85 upbm affinity estimate (log intensity, higher = more binding, comparable within an allelic series); with CRX [12], 8.26 upbm affinity estimate (log intensity, higher = more binding, comparable within an allelic series).

In the case of CAGATTAA, the binding signal is 13.1 upbm affinity estimate (log intensity, higher = more binding, comparable within an allelic series) with CRX [1]; 10.7 upbm affinity estimate (log intensity, higher = more binding, comparable within an allelic series) with VENTX [9]; 10.7 upbm affinity estimate (log intensity, higher = more binding, comparable within an allelic series) with VENTX [11]; 13.1 upbm affinity estimate (log intensity, higher = more binding, comparable within an allelic series) in the assay with CRX [5]; 12.5 upbm affinity estimate (log intensity, higher = more binding, comparable within an allelic series) in the assay with PITX2.

As to CGGATGAG, in the assay with CRX [1], the binding signal was 9.93 upbm affinity estimate (log intensity, higher = more binding, comparable within an allelic series).
